# Data as given in publication PMC7862700, “An all-to-all approach to the identification of sequence-specific readers for epigenetic DNA modifications on cytosine”.
# Key:
# Test in all cases: DAPPL (digital affinity profiling via proximity ligation, sequencing); 10 mM Tris-HCl pH 7.5, 50 mM NaCl, 1 mM DTT, 4% glycerol, room temperature, 30 min; GST-TFs on glutathione beads, 16-mer random dsDNA library, 0.1% formaldehyde crosslink after washing; high values mean tight binding
# FLI1 = biological target: T1, FLI1 (Homo sapiens, UniProt Q01543 1-452); conditions: protein: recombinant; tags: N-terminal GST; dsDNA, one strand shown
# T1 sequence: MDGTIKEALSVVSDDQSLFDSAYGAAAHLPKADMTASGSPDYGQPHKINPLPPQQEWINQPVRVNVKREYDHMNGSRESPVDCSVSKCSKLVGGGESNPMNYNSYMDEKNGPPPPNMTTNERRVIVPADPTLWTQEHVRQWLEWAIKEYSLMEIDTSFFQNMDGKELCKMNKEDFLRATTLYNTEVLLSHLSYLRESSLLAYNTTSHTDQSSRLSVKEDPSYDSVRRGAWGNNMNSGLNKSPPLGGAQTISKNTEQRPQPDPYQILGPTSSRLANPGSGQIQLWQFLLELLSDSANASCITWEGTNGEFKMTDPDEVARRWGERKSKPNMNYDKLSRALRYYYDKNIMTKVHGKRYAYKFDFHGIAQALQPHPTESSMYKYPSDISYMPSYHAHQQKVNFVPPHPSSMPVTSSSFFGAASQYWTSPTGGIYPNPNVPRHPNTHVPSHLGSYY
# Procedure, shortened: (§1)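 Binding signal is given per hexamer as its read frequency for a factor divided by its frequency in the tag-only sample. GST-fused human transcription factors were expressed in yeast, captured on glutathione beads, barcoded with DNA and pooled with that sample, then incubated with 200 nmole of a 16-mer random double-stranded DNA library in Tris/NaCl/DTT/glycerol buffer for 30 min at room temperature. The pools were then washed, crosslinked, proximity-ligated, amplified by PCR and sequenced on an Illumina NextSeq500.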
# ELK1 = biological target: T2, ELK1 (Homo sapiens, UniProt P19419 1-428); conditions: protein: recombinant; tags: N-terminal GST; dsDNA, one strand shown
# T2 sequence: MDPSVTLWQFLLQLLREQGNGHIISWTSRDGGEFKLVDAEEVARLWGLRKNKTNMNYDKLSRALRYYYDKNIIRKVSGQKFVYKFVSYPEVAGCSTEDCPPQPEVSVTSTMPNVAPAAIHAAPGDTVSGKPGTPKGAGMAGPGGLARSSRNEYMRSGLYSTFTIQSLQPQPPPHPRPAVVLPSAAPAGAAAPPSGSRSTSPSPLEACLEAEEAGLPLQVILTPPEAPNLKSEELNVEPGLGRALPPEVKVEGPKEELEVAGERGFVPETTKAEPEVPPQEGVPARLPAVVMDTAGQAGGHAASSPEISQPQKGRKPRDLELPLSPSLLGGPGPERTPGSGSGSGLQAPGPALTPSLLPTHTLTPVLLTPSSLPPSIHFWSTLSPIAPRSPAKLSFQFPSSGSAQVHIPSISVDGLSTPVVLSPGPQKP
# Procedure, shortened: as §1
# GABPA = biological target: T3, GABPA (Homo sapiens, UniProt Q06546 1-454); conditions: protein: recombinant; tags: N-terminal GST; dsDNA, one strand shown
# T3 sequence: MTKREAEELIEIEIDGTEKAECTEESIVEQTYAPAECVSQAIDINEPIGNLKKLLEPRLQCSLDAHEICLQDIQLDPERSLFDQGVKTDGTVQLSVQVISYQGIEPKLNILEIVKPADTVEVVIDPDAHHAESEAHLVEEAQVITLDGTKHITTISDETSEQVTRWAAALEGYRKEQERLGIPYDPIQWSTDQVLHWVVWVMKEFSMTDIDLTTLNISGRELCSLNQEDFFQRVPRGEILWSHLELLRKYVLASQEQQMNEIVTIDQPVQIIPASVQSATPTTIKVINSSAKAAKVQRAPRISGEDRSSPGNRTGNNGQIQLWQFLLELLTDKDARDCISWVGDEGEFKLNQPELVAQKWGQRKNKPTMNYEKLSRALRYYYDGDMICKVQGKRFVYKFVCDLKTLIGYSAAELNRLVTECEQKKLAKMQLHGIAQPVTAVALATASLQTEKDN
# Procedure, shortened: as §1
# ERG = biological target: T4, ERG (Homo sapiens, UniProt P11308 1-479); conditions: protein: recombinant; tags: N-terminal GST; dsDNA, one strand shown
# T4 sequence: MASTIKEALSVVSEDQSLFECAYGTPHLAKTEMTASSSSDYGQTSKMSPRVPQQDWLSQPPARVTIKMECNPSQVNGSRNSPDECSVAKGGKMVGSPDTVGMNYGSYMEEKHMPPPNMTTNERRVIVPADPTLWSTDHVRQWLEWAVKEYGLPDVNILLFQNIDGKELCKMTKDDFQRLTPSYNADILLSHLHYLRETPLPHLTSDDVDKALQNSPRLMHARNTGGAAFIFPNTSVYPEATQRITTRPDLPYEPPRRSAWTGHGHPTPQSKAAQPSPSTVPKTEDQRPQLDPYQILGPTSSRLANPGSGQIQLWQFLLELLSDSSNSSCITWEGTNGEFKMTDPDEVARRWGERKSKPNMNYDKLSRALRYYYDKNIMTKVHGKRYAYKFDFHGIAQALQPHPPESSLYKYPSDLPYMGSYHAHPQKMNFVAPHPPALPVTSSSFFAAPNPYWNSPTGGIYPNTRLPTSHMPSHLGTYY
# Procedure, shortened: as §1
# ELF1 = ELF1 (Homo sapiens, UniProt P32519 1-619); conditions: protein: recombinant; tags: N-terminal GST; dsDNA, one strand shown
# ELF1, sequence (P32519 whole entry): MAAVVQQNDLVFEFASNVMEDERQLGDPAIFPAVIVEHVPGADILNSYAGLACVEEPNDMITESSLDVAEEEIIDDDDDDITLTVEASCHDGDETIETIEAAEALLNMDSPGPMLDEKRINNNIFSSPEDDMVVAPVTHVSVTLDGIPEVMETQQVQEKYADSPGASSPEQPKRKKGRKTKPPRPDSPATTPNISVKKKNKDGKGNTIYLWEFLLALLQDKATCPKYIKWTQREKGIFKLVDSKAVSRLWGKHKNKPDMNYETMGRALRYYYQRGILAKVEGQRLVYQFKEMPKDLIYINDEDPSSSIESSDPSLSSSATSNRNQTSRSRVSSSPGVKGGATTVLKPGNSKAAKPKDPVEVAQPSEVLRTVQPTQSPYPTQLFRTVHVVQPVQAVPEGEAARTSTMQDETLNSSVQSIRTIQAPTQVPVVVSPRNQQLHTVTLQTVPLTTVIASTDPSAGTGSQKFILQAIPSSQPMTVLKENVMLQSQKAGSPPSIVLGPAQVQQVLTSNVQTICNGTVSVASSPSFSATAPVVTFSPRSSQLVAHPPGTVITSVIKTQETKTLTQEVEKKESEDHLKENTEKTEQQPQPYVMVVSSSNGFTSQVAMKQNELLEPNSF
# Procedure, shortened: as §1
# EHF = biological target: T5, EHF (Homo sapiens, UniProt Q9NZC4 1-300); conditions: protein: recombinant; tags: N-terminal GST; dsDNA, one strand shown
# T5 sequence: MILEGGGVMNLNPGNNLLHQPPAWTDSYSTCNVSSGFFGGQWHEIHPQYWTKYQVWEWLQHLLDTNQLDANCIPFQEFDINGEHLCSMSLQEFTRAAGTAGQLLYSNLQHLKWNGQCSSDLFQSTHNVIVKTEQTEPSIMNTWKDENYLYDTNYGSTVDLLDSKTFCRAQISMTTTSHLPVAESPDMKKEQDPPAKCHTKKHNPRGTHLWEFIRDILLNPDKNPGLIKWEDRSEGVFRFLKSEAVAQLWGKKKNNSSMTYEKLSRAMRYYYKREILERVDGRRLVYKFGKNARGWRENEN
# Procedure, shortened: as §1
# SPI1 = SPI1 (Homo sapiens, UniProt P17947 1-270); conditions: protein: recombinant; tags: N-terminal GST; dsDNA, one strand shown
# Procedure, shortened: as §1
# SPIB = SPIB (Homo sapiens, UniProt Q01892 1-262); conditions: protein: recombinant; tags: N-terminal GST; dsDNA, one strand shown
# SPIB, sequence (Q01892 whole entry): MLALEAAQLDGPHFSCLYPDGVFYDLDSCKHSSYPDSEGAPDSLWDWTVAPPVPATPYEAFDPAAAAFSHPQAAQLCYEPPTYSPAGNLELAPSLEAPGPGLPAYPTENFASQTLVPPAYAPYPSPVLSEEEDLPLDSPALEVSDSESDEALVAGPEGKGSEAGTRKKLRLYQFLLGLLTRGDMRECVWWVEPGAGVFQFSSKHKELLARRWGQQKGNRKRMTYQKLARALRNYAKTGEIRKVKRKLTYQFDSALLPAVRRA
# Procedure, shortened: as §1
# ELK3 = biological target: T6, ELK3 (Homo sapiens, UniProt P41970 1-407); conditions: protein: recombinant; tags: N-terminal GST; dsDNA, one strand shown
# T6 sequence: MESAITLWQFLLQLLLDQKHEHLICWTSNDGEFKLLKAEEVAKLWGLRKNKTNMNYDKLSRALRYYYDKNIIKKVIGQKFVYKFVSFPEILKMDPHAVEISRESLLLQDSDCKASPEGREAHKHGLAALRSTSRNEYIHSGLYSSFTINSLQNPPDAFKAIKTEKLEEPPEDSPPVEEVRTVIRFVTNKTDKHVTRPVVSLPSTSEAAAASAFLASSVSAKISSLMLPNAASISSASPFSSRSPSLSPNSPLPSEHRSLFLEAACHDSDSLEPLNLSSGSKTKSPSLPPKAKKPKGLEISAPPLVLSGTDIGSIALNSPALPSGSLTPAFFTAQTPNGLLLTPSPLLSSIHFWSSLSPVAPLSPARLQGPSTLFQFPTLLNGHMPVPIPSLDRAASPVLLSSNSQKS
# Procedure, shortened: as §1
# FEV = biological target: T7, FEV (Homo sapiens, UniProt Q99581 1-238); conditions: protein: recombinant; tags: N-terminal GST; dsDNA, one strand shown
# T7 sequence: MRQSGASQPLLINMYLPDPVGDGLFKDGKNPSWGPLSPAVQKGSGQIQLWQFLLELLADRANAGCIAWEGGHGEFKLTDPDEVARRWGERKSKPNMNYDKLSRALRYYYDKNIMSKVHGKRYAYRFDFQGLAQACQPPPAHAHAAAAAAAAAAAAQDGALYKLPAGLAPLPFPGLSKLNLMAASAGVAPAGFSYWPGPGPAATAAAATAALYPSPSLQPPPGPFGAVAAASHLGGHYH
# Procedure, shortened: as §1
# ETV5 = ETV5 (Homo sapiens, UniProt P41161 1-510); conditions: protein: recombinant; tags: N-terminal GST; dsDNA, one strand shown
# ETV5, sequence (P41161 whole entry): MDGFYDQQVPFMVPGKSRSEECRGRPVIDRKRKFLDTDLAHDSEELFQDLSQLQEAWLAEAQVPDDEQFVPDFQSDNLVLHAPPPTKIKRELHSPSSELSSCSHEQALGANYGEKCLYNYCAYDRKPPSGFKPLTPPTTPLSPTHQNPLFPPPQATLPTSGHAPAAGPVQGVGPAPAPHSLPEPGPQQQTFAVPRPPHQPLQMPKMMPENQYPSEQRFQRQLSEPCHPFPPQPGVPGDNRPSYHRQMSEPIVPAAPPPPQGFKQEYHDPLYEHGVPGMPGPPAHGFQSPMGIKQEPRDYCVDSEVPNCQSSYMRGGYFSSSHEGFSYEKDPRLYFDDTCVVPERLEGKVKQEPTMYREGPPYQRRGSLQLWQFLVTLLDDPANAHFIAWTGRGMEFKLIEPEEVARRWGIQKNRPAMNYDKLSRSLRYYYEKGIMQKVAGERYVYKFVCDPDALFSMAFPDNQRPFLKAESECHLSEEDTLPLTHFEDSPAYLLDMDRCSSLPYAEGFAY
# Procedure, shortened: as §1
# HSF1 = HSF1 (Homo sapiens, UniProt Q00613 1-529); conditions: protein: recombinant; tags: N-terminal GST; chain copies: 3; dsDNA, one strand shown
# HSF1, sequence (Q00613 whole entry): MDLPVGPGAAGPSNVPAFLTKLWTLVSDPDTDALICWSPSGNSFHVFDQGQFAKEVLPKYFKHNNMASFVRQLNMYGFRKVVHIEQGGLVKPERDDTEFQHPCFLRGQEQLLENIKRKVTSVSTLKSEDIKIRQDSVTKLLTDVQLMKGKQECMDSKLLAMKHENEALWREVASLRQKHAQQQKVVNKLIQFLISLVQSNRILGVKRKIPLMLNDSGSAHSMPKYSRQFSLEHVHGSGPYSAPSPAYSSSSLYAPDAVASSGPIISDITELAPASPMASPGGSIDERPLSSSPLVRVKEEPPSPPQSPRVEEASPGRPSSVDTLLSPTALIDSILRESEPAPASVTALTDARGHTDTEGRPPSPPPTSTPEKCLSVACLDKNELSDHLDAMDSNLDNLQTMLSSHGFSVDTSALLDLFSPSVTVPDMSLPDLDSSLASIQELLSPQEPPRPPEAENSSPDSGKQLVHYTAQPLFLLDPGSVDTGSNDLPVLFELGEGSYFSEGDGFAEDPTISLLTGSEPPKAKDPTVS
# Procedure, shortened: as §1
# SPIC = biological target: T8, SPIC (Homo sapiens, UniProt Q8N5J4 1-248); conditions: protein: recombinant; tags: N-terminal GST; dsDNA, one strand shown
# T8 sequence: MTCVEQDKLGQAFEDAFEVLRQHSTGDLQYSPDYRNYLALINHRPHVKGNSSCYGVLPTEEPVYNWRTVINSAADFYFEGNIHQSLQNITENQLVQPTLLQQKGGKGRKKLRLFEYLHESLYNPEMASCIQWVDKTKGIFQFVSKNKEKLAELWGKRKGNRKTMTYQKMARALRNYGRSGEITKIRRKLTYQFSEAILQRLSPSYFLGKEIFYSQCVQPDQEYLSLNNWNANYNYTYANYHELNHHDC
# Procedure, shortened: as §1
# ELF4 = ELF4 (Homo sapiens, UniProt Q99607 1-663); conditions: protein: recombinant; tags: N-terminal GST; dsDNA, one strand shown
# ELF4, sequence (Q99607 whole entry): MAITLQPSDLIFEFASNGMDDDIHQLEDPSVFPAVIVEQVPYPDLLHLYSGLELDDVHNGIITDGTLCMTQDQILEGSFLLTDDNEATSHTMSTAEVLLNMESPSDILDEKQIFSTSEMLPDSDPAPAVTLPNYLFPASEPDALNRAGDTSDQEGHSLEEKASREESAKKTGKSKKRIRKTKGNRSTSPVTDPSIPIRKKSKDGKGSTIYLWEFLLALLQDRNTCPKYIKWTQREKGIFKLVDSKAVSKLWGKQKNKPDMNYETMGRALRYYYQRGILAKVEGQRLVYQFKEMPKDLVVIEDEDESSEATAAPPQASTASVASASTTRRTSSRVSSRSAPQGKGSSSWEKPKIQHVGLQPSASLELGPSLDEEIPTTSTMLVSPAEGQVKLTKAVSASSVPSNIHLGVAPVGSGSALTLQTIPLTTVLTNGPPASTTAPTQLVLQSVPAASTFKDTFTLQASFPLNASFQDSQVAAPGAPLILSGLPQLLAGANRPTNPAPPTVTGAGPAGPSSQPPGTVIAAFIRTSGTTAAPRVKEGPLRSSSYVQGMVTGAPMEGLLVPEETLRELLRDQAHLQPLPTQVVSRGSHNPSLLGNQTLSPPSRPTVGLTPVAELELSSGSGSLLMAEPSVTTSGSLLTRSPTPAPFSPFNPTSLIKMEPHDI
# Procedure, shortened: as §1
# ELK4 = biological target: T9, ELK4 (Homo sapiens, UniProt P28324-2 1-405); conditions: protein: recombinant; tags: N-terminal GST; dsDNA, one strand shown
# T9 sequence: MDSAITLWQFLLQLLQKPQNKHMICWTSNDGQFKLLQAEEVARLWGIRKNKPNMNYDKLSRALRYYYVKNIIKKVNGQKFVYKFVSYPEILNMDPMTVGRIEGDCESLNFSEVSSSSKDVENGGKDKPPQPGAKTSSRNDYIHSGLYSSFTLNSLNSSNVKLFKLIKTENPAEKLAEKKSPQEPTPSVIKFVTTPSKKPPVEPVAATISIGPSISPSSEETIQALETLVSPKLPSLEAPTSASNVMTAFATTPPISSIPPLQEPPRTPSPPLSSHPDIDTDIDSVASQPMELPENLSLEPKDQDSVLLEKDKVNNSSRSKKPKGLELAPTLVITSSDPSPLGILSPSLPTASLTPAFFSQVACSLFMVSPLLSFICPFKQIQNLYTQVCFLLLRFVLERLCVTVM
# Procedure, shortened: as §1
# ETV2 = biological target: T10, ETV2 (Homo sapiens, UniProt O00321 1-342); conditions: protein: recombinant; tags: N-terminal GST; dsDNA, one strand shown
# T10 sequence: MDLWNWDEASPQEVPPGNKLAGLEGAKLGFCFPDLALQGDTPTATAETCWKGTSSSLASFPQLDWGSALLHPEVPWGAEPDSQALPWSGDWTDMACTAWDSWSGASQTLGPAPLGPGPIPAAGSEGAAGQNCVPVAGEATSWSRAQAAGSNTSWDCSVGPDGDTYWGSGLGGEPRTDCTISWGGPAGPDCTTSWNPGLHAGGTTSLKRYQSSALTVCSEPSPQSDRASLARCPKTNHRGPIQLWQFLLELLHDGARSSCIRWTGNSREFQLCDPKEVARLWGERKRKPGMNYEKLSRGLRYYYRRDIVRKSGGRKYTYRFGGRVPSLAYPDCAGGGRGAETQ
# Procedure, shortened: as §1
# ELF3 = biological target: T11, ELF3 (Homo sapiens, UniProt P78545 1-371); conditions: protein: recombinant; tags: N-terminal GST; dsDNA, one strand shown
# T11 sequence: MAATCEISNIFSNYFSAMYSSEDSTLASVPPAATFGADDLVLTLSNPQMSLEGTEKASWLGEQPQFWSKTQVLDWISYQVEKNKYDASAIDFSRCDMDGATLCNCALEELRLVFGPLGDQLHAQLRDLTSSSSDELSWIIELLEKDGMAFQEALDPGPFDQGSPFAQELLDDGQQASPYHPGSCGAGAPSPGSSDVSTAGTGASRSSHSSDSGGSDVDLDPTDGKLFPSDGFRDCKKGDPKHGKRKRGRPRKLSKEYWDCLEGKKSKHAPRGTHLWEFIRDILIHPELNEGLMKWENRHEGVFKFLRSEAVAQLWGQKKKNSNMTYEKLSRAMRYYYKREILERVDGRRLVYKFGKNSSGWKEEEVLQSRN
# Procedure, shortened: as §1
# CRX = CRX (Homo sapiens, UniProt O43186 1-299); conditions: protein: recombinant; tags: N-terminal GST; dsDNA, one strand shown
# CRX, sequence (O43186 whole entry): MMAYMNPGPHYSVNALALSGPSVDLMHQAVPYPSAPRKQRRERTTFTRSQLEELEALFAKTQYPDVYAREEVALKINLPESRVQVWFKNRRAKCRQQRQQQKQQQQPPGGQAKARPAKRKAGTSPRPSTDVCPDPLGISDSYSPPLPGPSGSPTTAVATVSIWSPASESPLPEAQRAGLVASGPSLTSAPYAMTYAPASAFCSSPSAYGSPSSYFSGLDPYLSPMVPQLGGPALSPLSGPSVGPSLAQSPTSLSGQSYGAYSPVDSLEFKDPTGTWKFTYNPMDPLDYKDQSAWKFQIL
# Procedure, shortened: as §1
# ETV1 = ETV1 (Homo sapiens, UniProt P50549 1-477); conditions: protein: recombinant; tags: N-terminal GST; dsDNA, one strand shown
# ETV1, sequence (P50549 whole entry): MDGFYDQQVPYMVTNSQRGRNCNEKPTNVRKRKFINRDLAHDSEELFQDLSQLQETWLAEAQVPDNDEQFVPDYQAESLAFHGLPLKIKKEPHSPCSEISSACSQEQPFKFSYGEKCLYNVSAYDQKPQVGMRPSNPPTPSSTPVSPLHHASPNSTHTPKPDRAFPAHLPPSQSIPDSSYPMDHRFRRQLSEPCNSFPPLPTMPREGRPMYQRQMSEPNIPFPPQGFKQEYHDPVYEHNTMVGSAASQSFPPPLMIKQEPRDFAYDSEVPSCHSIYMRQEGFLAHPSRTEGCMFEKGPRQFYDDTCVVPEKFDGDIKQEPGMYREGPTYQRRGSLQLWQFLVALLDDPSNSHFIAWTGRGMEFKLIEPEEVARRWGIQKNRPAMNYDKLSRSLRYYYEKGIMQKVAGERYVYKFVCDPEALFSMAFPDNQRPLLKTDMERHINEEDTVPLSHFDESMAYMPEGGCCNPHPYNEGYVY
# Procedure, shortened: as §1
sequence,measurement,setting,value
ATGACA,binding signal,FLI1,"1.34 fold enrichment (6-mer frequency, TF over GST control)"
same,binding signal,ELK1,"1.32 fold enrichment (6-mer frequency, TF over GST control)"
same,binding signal,GABPA,"1.45 fold enrichment (6-mer frequency, TF over GST control)"
same,binding signal,ERG,"1.32 fold enrichment (6-mer frequency, TF over GST control)"
same,binding signal,ELF1,"1.39 fold enrichment (6-mer frequency, TF over GST control)"
same,binding signal,EHF,"1.32 fold enrichment (6-mer frequency, TF over GST control)"
same,binding signal,SPI1,"1.29 fold enrichment (6-mer frequency, TF over GST control)"
same,binding signal,SPIB,"1.32 fold enrichment (6-mer frequency, TF over GST control)"
same,binding signal,ELK3,"1.3 fold enrichment (6-mer frequency, TF over GST control)"
same,binding signal,FEV,"1.22 fold enrichment (6-mer frequency, TF over GST control)"
same,binding signal,ETV5,"1.29 fold enrichment (6-mer frequency, TF over GST control)"
same,binding signal,HSF1,"1.09 fold enrichment (6-mer frequency, TF over GST control)"
same,binding signal,SPIC,"1.14 fold enrichment (6-mer frequency, TF over GST control)"
same,binding signal,ELF4,"1.32 fold enrichment (6-mer frequency, TF over GST control)"
same,binding signal,ELK4,"1.19 fold enrichment (6-mer frequency, TF over GST control)"
same,binding signal,ETV2,"1.19 fold enrichment (6-mer frequency, TF over GST control)"
same,binding signal,ELF3,"1.33 fold enrichment (6-mer frequency, TF over GST control)"
same,binding signal,CRX,"1.09 fold enrichment (6-mer frequency, TF over GST control)"
same,binding signal,ETV1,"1.28 fold enrichment (6-mer frequency, TF over GST control)"
